Assay outcomes: PubChem BioAssay, National Center for Advancing Translational Sciences (NCATS)
Only some compounds are listed: those with a hit (about 5.3% of all), similar ones and a draw of the others.
HP1b binding inh: inhibitors of HP1-beta chromodomain binding to methylated histone tails; P83916; AlphaScreen HP1-beta / biotin-H3K9me3 peptide binding; Potency, µM (series often up to 114 µM), inactives show at the top dose activity change, negative = inhibition, usual class: inhibitors; 390,000 compounds, 0.56% hits; note: potency is the fitted concentration of half-maximal effect; nearly all actives have a fitted effect of over 70% in size
Target sequence (P83916 whole entry, looked up): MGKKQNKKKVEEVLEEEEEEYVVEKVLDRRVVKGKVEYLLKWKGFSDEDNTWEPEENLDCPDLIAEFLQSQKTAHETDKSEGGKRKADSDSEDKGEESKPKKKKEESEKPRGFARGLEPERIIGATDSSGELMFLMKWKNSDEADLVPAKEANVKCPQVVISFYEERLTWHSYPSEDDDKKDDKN
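HP1-beta protein (50 nM final) preincubated 30 min at room temperature with biotinylated H3(1-18)K9me3 peptide (50 nM) in PBS pH 7.4, 0.01% Tween-20, then compound added for 30 min. AlphaScreen streptavidin donor/nickel chelate acceptor beads (10 ug/mL final), 30 min dark, luminescence read.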
JMJD2A Tudor inh: JMJD2A Tudor domain (human) inhibition. O75164. AlphaScreen JMJD2A-Tudor / H3K4me3 peptide binding. Potency, µM (top dose mostly 114 µM), for the others: at the highest dose activity change, negative = inhibition, hits mostly inhibitors. 390,000 compounds, 4.4% hits. AID 504339; note: potency is the fitted concentration of half-maximal effect; % is set by controls: 0 for no effect and ±100 for the full control effect; nearly all actives have a fitted effect of over 50% in size
Six1-Eya2 inh: Six1/Eya2 interaction inhibition | AID 651725 | 360,000 compounds, 0.56% hits | Q15475+O00167 | activity change, % (no concentration beside the values) | AlphaScreen GST-Six1/His-Eya2 binding, biochemical; hits give low values; in the data active = activity change below about -65%; inconclusive = mostly about -30% to -63%; note: % is set by controls: 0 for no effect and ±100 for the full control effect
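AlphaScreen with GST-Six1 and His-Eya2 (5X mix: 250 nM and 500 nM), glutathione donor and nickel acceptor beads; buffer 50 mM Tris pH 8.0, 300 mM NaCl, 1 mM TCEP; 1 h at 37 C in the dark.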
CtBP-E1A blk: blocks the CtBP interaction with E1A; AlphaScreen GST-E1A/His-CtBP binding, 1536-well; hits give low values; AID 651724; activity change, % (no concentration beside the values); 340,000 compounds, 0.49% hits; in the data active = activity change below about -65%; inconclusive = mostly about -30% to -63%; note: % is set by controls: 0 for no effect and ±100 for the full control effect
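Steps: dispense buffer (Tris pH 8.0, NaCl 300 mM, TCEP 1 mM, BSA, Tween 20); add 5X protein mix (GST-E1A, His-CtBP, 125 nM each); pin 23 nL compound; 2 h at 37 °C, dark; add 5X beads (50 ug/mL); 1 h; read.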
BAZ2B inh: BAZ2B (human) inhibition; 360,000 compounds, 4.4% hits; Potency, µM (titrated, usually from 114 µM), without a hit: at the highest dose activity change, negative = inhibition, hits mostly inhibitors; AID 504333; AlphaScreen BAZ2B-H3K14Ac peptide displacement; Q9UIF8; note: potency is the fitted concentration of half-maximal effect; % is set by controls: 0 for no effect and ±100 for the full control effect; nearly all actives have a fitted effect of over 60% in size
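Compounds, titrated to a top concentration of 110 uM, were incubated 30 min at room temperature with preformed BAZ2B/acetyl-K14 H3 peptide complex (50 nM each). Proximity signal was measured by AlphaScreen after 20 min with beads.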
TDP1 inh: TDP1 (human) enzyme inhibition. Q9NUW8. recombinant TDP1, AlphaScreen DNA substrate cleavage. Potency, µM (titrated, usually from 130 µM), inactives show at the top dose activity change, negative = inhibition, actives largely listed as inhibitors. 350,000 compounds, 0.28% hits; note: potency is the fitted concentration of half-maximal effect; % is set by controls: 0 for no effect and ±100 for the full control effect; nearly all actives have a fitted effect of over 40% in size
Target sequence (Q9NUW8 whole entry, looked up): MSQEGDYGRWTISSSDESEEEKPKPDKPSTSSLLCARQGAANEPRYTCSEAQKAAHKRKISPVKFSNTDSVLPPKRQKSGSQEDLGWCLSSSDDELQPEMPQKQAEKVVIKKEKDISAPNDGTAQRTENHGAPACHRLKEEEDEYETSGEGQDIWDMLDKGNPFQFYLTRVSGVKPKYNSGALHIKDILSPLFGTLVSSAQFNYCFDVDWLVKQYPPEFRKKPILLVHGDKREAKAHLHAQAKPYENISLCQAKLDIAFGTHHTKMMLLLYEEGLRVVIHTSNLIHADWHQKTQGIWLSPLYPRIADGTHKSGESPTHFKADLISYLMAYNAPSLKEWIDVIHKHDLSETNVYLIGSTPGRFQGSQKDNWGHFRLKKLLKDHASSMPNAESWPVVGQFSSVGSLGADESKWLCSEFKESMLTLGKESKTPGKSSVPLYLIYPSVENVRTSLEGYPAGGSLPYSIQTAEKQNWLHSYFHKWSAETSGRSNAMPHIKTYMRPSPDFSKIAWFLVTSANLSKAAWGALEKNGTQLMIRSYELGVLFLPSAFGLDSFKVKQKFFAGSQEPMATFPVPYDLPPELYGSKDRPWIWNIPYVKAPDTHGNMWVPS
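Signal: AlphaScreen proximity between streptavidin donor and anti-FITC acceptor beads on intact substrate. Reaction: Tdp1 1 nM, substrate 15 nM final, 5 min RT after 15 min compound preincubation.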
An asterisk follows results filed as active; ? = inconclusive; . = no result shown; [ ] = remark or other dose. Unless noted, calls come from the whole dose curve; as a rule, active = well fitted inhibition curve with a large enough effect; inconclusive = small, poorly fitted or top-dose-only effect; inactive = no such curve, though single readings can be large or run the other way.

SMILES	HP1b binding inh	JMJD2A Tudor inh	Six1-Eya2 inh	CtBP-E1A blk	BAZ2B inh	TDP1 inh
Cc1ccc(C(=O)COC(=O)CSc2cccc3cccnc23)c(C)c1	78.9%	7.5%	0.0	-76.8*	.	.
Cc1ccc(C(=O)COC(=O)C(CC(C)C)NC(=O)C2CCC(C)CC2)cc1 (stereo unspecified)	23.1%	-1.0%	.	.	3.4%	.
CCCNC(=O)c1ccc2c(c1)sc1nc(-c3ccc(C)cc3)cn12	35.3%	-6.2%	.	.	-1.6%	0.0%
CC(=O)c1cccc(OCC(O)CNCC2COc3ccccc3O2)c1 (stereo unspecified)	50.1µM*	0.794µM*	-3.8	7.7	31.6µM*	.
CCCCC(=O)Nc1nnc(S(=O)(=O)N(C)Cc2ccccc2)s1	34.6%	-7.6%	.	.	1.7%	1.3%
CCCN(C(=O)Cc1nc(N)n[nH]1)C1(C(=O)Nc2c(C)cccc2C)CCCCC1	42.8%	-35.1%	21.2	3.1	79.4µM*	2.3%
CCCOc1cccc(C(=O)Nc2ccc(-c3nc4ccccc4s3)c(Cl)c2)c1	7.2%	-2.4%	.	.	3.7%	-5.3%
NC(Cc1cc(I)c(Oc2ccc(O)c(I)c2)c(I)c1)C(=O)O (stereo unspecified)	.	.	.	.	.	10.1%
COC(=O)c1ccccc1NC(=O)c1cc(-c2ccc(Cl)cc2)on1	16.6%	-9.9%	.	.	-1.7%	2.7%
Cc1c(C(=O)OC(C)C(=O)N(C)Cc2ccccc2)oc2ccccc12 (stereo unspecified)	55.8%	-3.3%	1.6	11.1	.	-4.9%
COc1ccc(NC(=S)N(CCc2c(C)[nH]c3ccc(C)cc23)Cc2cccnc2)cc1	-21.8%	50.1µM*	-14.8	-26.3	35.5µM*	10.5%
N#CCCN1CCN(C(=S)c2ccc(-c3ccc(Cl)c(Cl)c3)o2)CC1	?	50.1µM*	?	?	.	8.3%
c1ccc(-c2nnc(-c3ccccn3)nn2)nc1	37.5%	-23.5%[11.4 µM]	-78.8*	-91.3*	.	.
CC(C)(C)NC(=S)NC(=O)C12CCC3CC(CC(C3)C1)C2	2.8%	?	3.0	-1.0	70.8µM*	6.2%
CCCCC/C=C\C\C=C/C=C/C=C/[C@@H](O)[C@@H](O)CCCC(=O)O	.	.	.	.	.	6.2%
CC(=O)N1CCN(c2ccc(NCc3cccc4ccccc34)cc2)CC1	?	22.4µM*	-25.5	?	31.6µM*	.
O=C(c1ccc(Cl)c([N+](=O)[O-])c1)N1CCN(c2ccccn2)CC1	17.7%	-19.7%	7.9	-0.7	-5.5%	1.2%
Cc1ccccc1NS(=O)(=O)c1ccc(S(=O)(=O)N2CCCC2)cc1	.	.	1.4	2.9	.	.
O=S(=O)(NCc1ccccn1)C(F)(F)F	36.2%	5.01µM*	-4.7	-10.0	50.1µM*	.
COc1ccc(C(=O)/C=C/c2ccc(O)cc2)c2c1CC(O)C(C)(C)O2 (stereo unspecified)	49.9%	?	-10.7	23.0	.	4.8%
Cc1cc(C)n(Cc2ccc(C(=O)O)cc2)n1	15.8%	0.6%	3.2	-1.0	-4.5%	3.3%
COc1ccc(Cl)cc1C(=O)NCC(c1ccc(N(C)C)cc1)N1CCOCC1 (stereo unspecified)	-13.7%	-20.9%	.	.	-21.4%	-8.8%
CCOc1ccc(C(=S)NC2CCCCC2)cc1OCC	?	79.4µM*	-2.2	-13.3	?	6.8%
CCCCCCCCCCCCCCCC(=O)NCCc1ccc(O)c(O)c1	.	.	.	.	.	5.0%
O=[N+]([O-])c1cccc(S(=O)(=O)c2ccc(NCCO)c([N+](=O)[O-])c2)c1	?	14.1µM*	-2.1	6.1	-28.0%	1.3%
SMILES	HP1b binding inh	JMJD2A Tudor inh	Six1-Eya2 inh	CtBP-E1A blk	BAZ2B inh	TDP1 inh
Cc1cc(-c2n[nH]c(=S)n2-c2ccccc2)nn1C	25.9%	3.16µM*	-0.8	-0.4	-11.2%	2.3%
O=C(Nc1nc(-c2ccccn2)cs1)c1ncc(Cl)c(Cl)c1Cl	28.7%	-24.7%	?	-74.5*	-5.6%	9.5%
CC(C)Oc1cccc(NC(=O)C2CCN(S(=O)(=O)Cc3ccccc3)CC2)c1	28.2%	-13.9%	.	.	?	5.7%
Clc1ccc(OCCCCN2CCc3ccccc3C2)cc1	100.2%	18.2%	25.9	19.1	6.3%	-2.4%
COc1ccc2[nH]c3c(=O)n(Cc4ccc(C(=O)NCC5CCCO5)cc4)c(=S)[nH]c3c2c1 (stereo unspecified)	16.4%	10µM*	-10.4	.	?	?
COc1cc(/C=C(\CC(=O)O)c2nc3ccccc3s2)cc(OC)c1O	11.6%	15.8µM*	-0.7	-1.8	-26.4%	-12.8%
Cc1cc(-c2nnc3n2N=C(c2ccc(-c4ccccc4)cc2)CS3)n[nH]1	0.7%	-18.5%[11.4 µM]	-72.0*	-68.5*	-35.1%	1.0%
Cc1ccc2c(c1)cc(C(=O)NCc1ccc(F)cc1)n2C	45.2%	1.7%	.	.	-1.2%	1.6%
COC(=O)c1ccc(OCCOc2ccccc2C)cc1	239.1%	197.2%	27.4	30.8	90.9%	79.4µM*
CCOC(=O)c1c(-c2ccc(C)cc2)csc1NC(=O)c1cc(=O)c2cc(C)c(C)cc2o1	15.0%	8.0%	.	.	-14.9%	3.7%
CCOc1ccc(-n2c(=O)c3c(C)c(C)sc3n(CC(=O)C(C)(C)C)c2=O)cc1	55.9%	-0.3%	.	.	34.3%	-1.8%
CCc1sc(C(=O)Nc2nccs2)cc1C	22.7%	-7.7%	-6.9	-5.3	1.8%	.
COc1ccc2cc(/C=C3\SC(=S)NC3=O)c(N3CCOCC3)nc2c1	-32.7%	?	?	-5.3	?	5.5%
O=[N+]([O-])c1cccnc1N1CCC(c2cc(-c3ccc(Cl)cc3)n[nH]2)CC1	?	25.1µM*	?	-14.0	50.1µM*	10.7%
O=C(NCCCN1CCOCC1)c1cccc(NC(=O)c2ccccc2)c1	42.1%	-10.7%	0.6	7.4	.	.
COC(=O)CC(=O)CSc1nc2cc(C(=O)NCC(C)C)ccc2c(=O)n1CCc1ccccc1	47.9%	-1.0%	.	.	1.5%	7.9%
Cn1c(=Nc2ccccc2)sc2ccccc21	63.3%	126.4%	24.8	20.7	72.8%	-6.1%
Cc1ccc(C)c(NC(=S)/C(=C(\[O-])c2ccc(Cl)s2)[n+]2ccccc2)c1	-20.0%	?	-14.6	-9.8	35.5µM*	5.9%
O=C1NN(c2ccccc2)C(=O)/C1=C/c1ccc(-c2ccc(C(=O)O)cc2)o1	?	56.2µM*	-9.1	-0.1	50.1µM*	.
COc1cc([N+](=O)[O-])cc(/C=N/NC(=O)C(C)Nc2ccccc2C)c1O (stereo unspecified)	11.8%	-35.0%	?	-73.2*	?	10.8%
O=C(Nc1c(C(=O)O)[nH]c2ccccc12)c1cccc(C(F)(F)F)c1	?	-25.4%	3.4	-0.3	-29.3%	.
N#CC1=C(SCc2ccccc2)NC(=O)CC1c1ccc(O)cc1 (stereo unspecified)	10.4%	-11.7%	-0.4	2.7	6.0%	9.1%
